MITF TRPM1 inh: reduces MITF-dependent TRPM1 promoter luciferase signal; SK-MEL-5 TRPM1 promoter luciferase, 24 h; inhibition, % at 12.5 µM; 0.83% of 330,000 active; AID 488899;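 active means mean inhibition across replicates of 60% or more, whatever share of single replicates reaches that level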
Shn3 inh set2: inhibitors of Schnurri-3 3'UTR reporter in osteoblasts. Clone20 osteoblast Shn3 3'UTR firefly luciferase, 24 h. inhibition, % at 12.5 µM. 0.52% of 360,000 active. AID 588674;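 active means mean inhibition of at least 75% with every replicate also reaching 75%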;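 further: 0% = median of neutral control wells and 100% = pilot-screen positive control compound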
ABHD5-PLIN5 inh: inhibitors of human ABHD5-perilipin-5 interaction | Q00G26+Q8WTS1 | Split G. princeps luciferase complementation, luminescence, 4 h | inhibition, % at 4 µM | 0.78% of 360,000 active;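 active means inhibition above the mean inhibition across every tested compound plus 3 SD, cut at about 22% in these data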;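 further: 0% = DMSO only wells and the 100% control is not disclosed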
Target sequence (Q00G26 whole entry, looked up): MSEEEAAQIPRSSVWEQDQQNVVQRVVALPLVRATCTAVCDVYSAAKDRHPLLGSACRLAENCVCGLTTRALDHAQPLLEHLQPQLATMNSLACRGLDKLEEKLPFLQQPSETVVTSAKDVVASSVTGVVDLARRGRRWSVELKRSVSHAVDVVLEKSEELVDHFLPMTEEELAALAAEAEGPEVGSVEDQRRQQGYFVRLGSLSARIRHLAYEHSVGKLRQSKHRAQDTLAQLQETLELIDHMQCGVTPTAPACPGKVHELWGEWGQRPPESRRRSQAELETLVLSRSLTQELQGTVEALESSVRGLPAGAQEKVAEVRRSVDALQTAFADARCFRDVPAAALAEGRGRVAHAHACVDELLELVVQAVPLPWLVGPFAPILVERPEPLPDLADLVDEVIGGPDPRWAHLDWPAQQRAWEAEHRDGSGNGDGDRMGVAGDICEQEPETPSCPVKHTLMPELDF
Target sequence (Q8WTS1 whole entry, looked up): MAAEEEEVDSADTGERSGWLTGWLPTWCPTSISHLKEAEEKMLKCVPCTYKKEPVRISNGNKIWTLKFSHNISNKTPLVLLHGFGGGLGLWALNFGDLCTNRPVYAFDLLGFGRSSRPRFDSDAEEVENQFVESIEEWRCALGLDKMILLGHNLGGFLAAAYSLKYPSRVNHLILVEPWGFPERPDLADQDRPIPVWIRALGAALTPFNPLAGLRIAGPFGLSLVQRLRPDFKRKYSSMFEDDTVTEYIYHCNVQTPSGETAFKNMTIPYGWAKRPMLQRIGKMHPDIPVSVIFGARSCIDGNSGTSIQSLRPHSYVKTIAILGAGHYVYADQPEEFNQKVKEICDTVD
EWS-Fli inh: blocks EWS/Fli oncoprotein-driven transcription; A673 NR0B1-luciferase reporter, viability-normalised; inhibition, % at 12.6 µM; 0.67% of 350,000 active; AID 651661;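 active means mean inhibition of at least 50% after viability correction, with every replicate also passing that limit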;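 further: firefly luciferase signal divided by Alamar Blue viability fluorescence both relative to DMSO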
PAX8 reporter: PAX8 transcriptional activity inhibition. 1.2% of 360,000 active. RMG-I TPO-luciferase reporter, SteadyGlo, 24 h. inhibition, % at 12.6 µM. AID 652154;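 active means mean replicate inhibition at least 60% with every replicate also reaching 60%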;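 further: luciferase light reporting Pax8 driven TPO promoter activity; plate controls were median of neutral control wells for no effect and mitoxantrone controls for full effect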
Peg3 prom inh: inhibitors of Peg3 promoter; HeLa PEG-Prom luciferase reporter, luminescence, overnight; inhibition, % at 20 µM; 1.7% of 360,000 active;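 active means inhibition of at least 50% at 20 µM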
Active calls of the source: *; . = no result shown. Hits are enriched below; roughly 3% of the tested compounds scored in any of these assays.

SMILES | MITF TRPM1 inh | Shn3 inh set2 | ABHD5-PLIN5 inh | EWS-Fli inh | PAX8 reporter | Peg3 prom inh
C[C@@H]1CN([C@H](C)CO)C(=O)c2cc(NC(=O)Nc3ccccc3)ccc2O[C@@H](C)CCCCO[C@@H]1CN(C)Cc1ccc(C(F)(F)F)cc1 | . | . | . | 10 | 80* | .
COc1ccc(-c2nc(NC(=O)c3ccc(OCC(=O)N4CCOCC4)c(OC)c3)sc2C)cc1 | 7 | 19 | -5 | 6 | 0 | 66*
Cc1cc(Oc2nc3c(C)cccn3c(=O)c2/C=C(\C#N)S(=O)(=O)c2ccccc2)ccc1Cl | 10 | 3 | -3 | . | -1 | 68*
COc1ccc(NC(=O)N(C)C[C@H]2Oc3cc(C#CCC(C)C)ccc3S(=O)(=O)N([C@@H](C)CO)C[C@@H]2C)cc1 | . | . | . | 19 | 54 | .
CC(=O)c1ccc(Sc2nnnn2-c2ccccc2)c([N+](=O)[O-])c1 | 63* | 21 | -1 | 8 | -17 | 38
C[C@@H]1CCCCO[C@@H](CN(C)C(=O)Cc2ccccc2)[C@@H](C)CN([C@H](C)CO)C(=O)c2cc(NC(=O)NC3CCCCC3)ccc2O1 | . | . | . | -8 | -5 | .
CO[C@@H]1CN(C)C(=O)c2ccc(NS(=O)(=O)CC(F)(F)F)cc2OC[C@H](C)N(Cc2nccs2)C[C@H]1C | . | . | . | 6 | 5 | .
CCC(=O)Nc1ccc2c(c1)OC[C@@H](C)N(C(=O)C1CC1)C[C@@H](C)[C@@H](OC)CN(C)C2=O | . | . | . | 3 | . | .
Cc1ccccc1NC(=O)CN1C(=O)C2C3CC(C(Br)C3Br)C2C1=O (stereo not given) | -7 | 4 | 6 | 5 | 63* | -2
C[C@H](CO)N1C[C@H](C)[C@@H](CN(C)CC2CCCC2)OCc2cnnn2CCCC1=O | . | . | . | 4 | 2 | .
C[C@@H]1CN([C@@H](C)CO)S(=O)(=O)c2ccc(C#C[C@@H](C)O)cc2O[C@@H]1CN(C)CC1CCOCC1 | . | . | . | 0 | 10 | .
C[C@H]1CN([C@@H](C)CO)C(=O)Cc2cc(NC(=O)Nc3ccc4c(c3)OCO4)ccc2O[C@@H]1CN(C)CC1CCCCC1 | . | . | . | 2 | 101* | .
COc1ccc2c3c(n(C)c2c1)[C@@H](CO)N(C(=O)c1ccncc1)CC31CN(C)C1 | . | . | . | 3 | . | .
CCN1CCN(C2=C(NS(=O)(=O)c3ccc(C)cc3)C(=O)c3ccccc3C2=O)CC1 | 70* | -39 | -7 | . | 20 | -29
Cc1noc(C)c1NC(=O)Nc1ccc2c(c1)CC(=O)N([C@H](C)CO)C[C@@H](C)[C@@H](CN(C)S(=O)(=O)c1ccccc1)O2 | . | . | . | -3 | -25 | .
Cc1cc(Cl)ccc1NC(=S)NCCC(c1ccccc1)c1ccccc1 | -5 | 16 | -11 | . | . | 68*
CCCCCC(CC(=O)NO)C(=O)NC(C(=O)N1CCCC1CO)C(C)C (stereo not given) | -1 | -20 | -1 | -10 | 90* | -6
CCCOc1ccc2c(c1)C(=NN=C(N)N)c1cc(OCCC)ccc1-2 | -11 | 27 | -10 | 50 | 13 | 90*
COc1ccc(/C=C/C(O)=C2/C(=O)N(C)C3(C)CC2c2ccccc2O3)cc1 (stereo not given) | 20 | -30 | 7 | . | . | 29
O=C(CCC(=O)N1CCOc2ccc(Cl)cc21)NCCCN1CCC(Cc2ccccc2)CC1 | 6 | -15 | 15 | 6 | -20 | 75*
C[C@@H]1CCCCO[C@@H](CN(C)C(=O)Nc2ccc(F)cc2)[C@H](C)CN([C@H](C)CO)C(=O)c2cc(NC(=O)Cc3ccccc3)ccc2O1 | . | . | . | 6 | 6 | .
Cc1cccc(NC(=S)N/N=C/c2cccc(O)c2)c1C | 44 | -1 | -5 | 64* | 8 | 9
Cc1ccc(Nc2nc(N)nc(CN3CCN(c4ccccc4)CC3)n2)cc1Cl | 4 | 10 | -1 | . | . | 34
CO[C@H]1CN(C)C(=O)c2cc(NC(=O)C3CC3)ccc2OC[C@H](C)N(CC2CCOCC2)C[C@@H]1C | . | . | . | 5 | -10 | .
C[C@H](CO)N1C[C@H](C)[C@@H](CN(C)Cc2ccc(C(F)(F)F)cc2)Oc2ccc(NS(=O)(=O)c3ccc(F)cc3)cc2CC1=O | . | . | . | 18 | 83* | .
Cc1nc2c(O)c3c(c(O)c2nc1C)C1C=CC3CC1 | 63* | 97* | -21 | -5 | 1 | 93*
